According to PubChem BioAssay (EPA / NIEHS):
Values joined by “and” are separate entries in the source; they are usually repeats but may differ in a detail not shown here. Equal values may be shown once. Inconclusive results are not listed. More than one record can exist for a structure, and the calls need not agree. Active and inactive are the calls of the source. How the source made its calls: active means hit-call score of the fitted dose curve at least 0.9, where 1 is the maximum; inconclusive means response in the unintended direction; inactive means score below 0.9.

The molecules below were run against mouse Estrogen Receptor alpha (Era), Esr1 (gene 13982) (UniProt P19785) (assay: NVS_NR_mERa: NovaScreen (NVS) Nuclear Receptor Binding Assay for mouse Estrogen Receptor alpha (Era) (AID 2283378);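 further: hit means loss of bound radioligand signal relative to DMSO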).
Summary of the method: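 Cell-free radioligand competitive displacement binding, read by filter-based scintillation counting 18 h after dosing. Primary screen run in duplicate at 25 uM, actives retested in concentration series; loss of signal versus DMSO.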

Chain of mouse Estrogen Receptor alpha (Era), Esr1 (gene 13982) (P19785 whole entry, looked up): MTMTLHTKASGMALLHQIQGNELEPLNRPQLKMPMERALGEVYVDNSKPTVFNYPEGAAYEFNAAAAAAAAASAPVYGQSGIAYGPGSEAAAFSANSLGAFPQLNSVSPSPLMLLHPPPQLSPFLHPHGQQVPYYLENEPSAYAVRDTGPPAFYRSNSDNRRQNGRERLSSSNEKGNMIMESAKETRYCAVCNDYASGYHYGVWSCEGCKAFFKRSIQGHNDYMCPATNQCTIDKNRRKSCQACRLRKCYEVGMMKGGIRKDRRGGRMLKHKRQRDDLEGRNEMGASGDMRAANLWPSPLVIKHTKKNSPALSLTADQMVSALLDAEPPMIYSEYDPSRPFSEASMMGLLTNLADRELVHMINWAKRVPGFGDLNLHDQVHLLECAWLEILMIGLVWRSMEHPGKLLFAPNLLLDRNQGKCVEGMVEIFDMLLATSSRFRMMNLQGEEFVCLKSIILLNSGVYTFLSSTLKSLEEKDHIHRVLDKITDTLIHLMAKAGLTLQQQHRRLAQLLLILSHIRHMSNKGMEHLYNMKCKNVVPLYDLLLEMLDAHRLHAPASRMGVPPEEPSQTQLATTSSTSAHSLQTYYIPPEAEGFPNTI

AC50, active:
CC(=O)[C@@]1(O)CC[C@H]2[C@@H]3CCC4=CC(=O)CC[C@]4(C)[C@H]3CC[C@@]21C 10.1 µM

outcome, inactive:
CC(=O)[C@@]1(O)CC[C@H]2[C@@H]3CCC4=CC(=O)CC[C@]4(C)[C@H]3CC[C@@]21C
CN(C)C(=O)NC1(c2ccccc2)CCN(CCC[C@]2(c3ccc(Cl)c(Cl)c3)CCCN(C(=O)c3ccccc3)C2)CC1
CSc1ccc(Oc2ccc(S(N)(=O)=O)cc2CN(C)C)cc1C
CC(C)OC(=O)C(C)(C)Oc1ccc(C(=O)c2ccc(Cl)cc2)cc1
Cc1ccc(-c2cc(C(F)(F)F)nn2-c2ccc(S(N)(=O)=O)cc2)cc1

These molecules were tested against Agonist Androgen Response Element (ARE), AR (gene 367) (UniProt P10275) (assay: OT_AR_ARELUC_AG_1440: Odyssey Thera (OT) 24-hour CHO-K1 Luciferase Assay for Agonist Androgen Response Element (ARE) (AID 2283379)).
Summary of the method: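 CHO-K1 cells carrying an ARE-driven luciferase reporter were exposed to compounds for 24 h. Luminescence was then read after adding a D-luciferin/ATP mix, and activity was scored as a gain in signal over DMSO vehicle.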

Chain of Agonist Androgen Response Element (ARE), AR (gene 367) (P10275 whole entry, looked up): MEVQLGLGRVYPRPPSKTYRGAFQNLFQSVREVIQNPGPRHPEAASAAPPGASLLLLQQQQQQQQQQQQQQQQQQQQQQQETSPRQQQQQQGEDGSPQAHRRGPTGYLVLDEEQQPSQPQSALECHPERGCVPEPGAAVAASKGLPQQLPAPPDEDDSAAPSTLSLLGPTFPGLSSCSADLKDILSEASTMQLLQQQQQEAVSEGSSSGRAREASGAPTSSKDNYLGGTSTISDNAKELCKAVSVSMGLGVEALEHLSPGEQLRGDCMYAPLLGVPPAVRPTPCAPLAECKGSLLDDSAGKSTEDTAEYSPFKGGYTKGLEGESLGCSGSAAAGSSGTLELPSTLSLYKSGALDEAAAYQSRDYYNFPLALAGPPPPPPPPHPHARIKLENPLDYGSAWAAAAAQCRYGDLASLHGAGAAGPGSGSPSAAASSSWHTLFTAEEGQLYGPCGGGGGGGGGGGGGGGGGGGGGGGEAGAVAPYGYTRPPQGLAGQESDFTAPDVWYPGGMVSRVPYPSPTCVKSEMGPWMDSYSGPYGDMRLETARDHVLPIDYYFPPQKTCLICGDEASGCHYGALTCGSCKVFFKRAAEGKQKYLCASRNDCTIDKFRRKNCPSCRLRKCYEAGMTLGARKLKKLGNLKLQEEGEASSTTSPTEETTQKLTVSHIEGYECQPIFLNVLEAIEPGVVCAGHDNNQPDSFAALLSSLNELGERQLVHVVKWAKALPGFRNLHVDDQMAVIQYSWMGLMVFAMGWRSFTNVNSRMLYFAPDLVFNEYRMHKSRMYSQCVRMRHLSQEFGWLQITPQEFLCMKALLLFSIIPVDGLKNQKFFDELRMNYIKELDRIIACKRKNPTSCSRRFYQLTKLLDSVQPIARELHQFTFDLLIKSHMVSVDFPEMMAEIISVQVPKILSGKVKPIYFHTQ

outcome, inactive:
O=Cc1ccccc1C=O
Nc1nc(=S)c2[nH]cnc2[nH]1
CSc1ccc(Oc2ccc(S(N)(=O)=O)cc2CN(C)C)cc1C
O=C1OC(c2ccc(O)cc2)(c2ccc(O)cc2)c2ccccc21
CCN(CC)CCOc1ccc(C(=C(Cl)c2ccccc2)c2ccccc2)cc1
Cc1ccc(-c2cc(C(F)(F)F)nn2-c2ccc(S(N)(=O)=O)cc2)cc1
Cc1cc(SC2=C(O)C[C@@](CCc3ccc(N)cc3)(C(C)C)OC2=O)c(C(C)(C)C)cc1CO
CCC(C)N(C)C(=O)c1cc2ccccc2c(-c2ccccc2Cl)n1 (stereo not given)

The molecules below were run against Estrogen receptor beta (Homo sapiens) (UniProt Q92731) (assay: OT_ER_ERbERb_1440: Odyssey Thera (OT) 24-hour HEK293T Protein-Complementation Assay for Estrogen Receptor-beta/-beta Homodimer (AID 2283380);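 further: scored as signal increase over DMSO baseline for both agonists and antagonists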).
Summary of the method: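 HEK293T cells stably expressing ER beta LBD (aa 310-547) homodimer fragment-complementation reporter, dosed 24 h. Cells formaldehyde-fixed, Draq5-stained; gain in nuclear (agonist) or nuclear plus cytoplasmic (antagonist) fluorescence versus DMSO read by laser scanning cytometry.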

Chain of Estrogen receptor beta (Homo sapiens) (Q92731 whole entry, looked up, the tested form may be a part): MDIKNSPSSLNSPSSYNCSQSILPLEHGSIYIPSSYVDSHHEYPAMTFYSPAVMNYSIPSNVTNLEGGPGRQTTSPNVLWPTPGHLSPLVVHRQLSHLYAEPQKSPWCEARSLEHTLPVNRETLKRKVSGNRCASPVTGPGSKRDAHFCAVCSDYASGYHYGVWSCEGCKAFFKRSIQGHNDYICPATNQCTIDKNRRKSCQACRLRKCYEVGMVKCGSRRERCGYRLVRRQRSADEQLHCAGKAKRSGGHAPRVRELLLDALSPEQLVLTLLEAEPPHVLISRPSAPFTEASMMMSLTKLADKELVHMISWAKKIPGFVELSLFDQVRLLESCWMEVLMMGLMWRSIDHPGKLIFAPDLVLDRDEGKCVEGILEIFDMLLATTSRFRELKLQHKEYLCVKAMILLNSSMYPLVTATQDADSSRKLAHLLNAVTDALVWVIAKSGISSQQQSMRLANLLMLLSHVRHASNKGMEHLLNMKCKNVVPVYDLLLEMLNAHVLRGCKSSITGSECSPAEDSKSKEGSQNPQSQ

outcome, inactive:
CCc1nc(N)nc(N)c1-c1ccc(Cl)cc1
O=Cc1ccccc1C=O
Nc1nc(=S)c2[nH]cnc2[nH]1
CN(C)CCCN1c2ccccc2Sc2ccc(Cl)cc21
CCCCC(CC)COP(=O)(OCC(CC)CCCC)OCC(CC)CCCC (stereo not given)
CC(=O)[C@@]1(O)CC[C@H]2[C@@H]3CCC4=CC(=O)CC[C@]4(C)[C@H]3CC[C@@]21C
CN(C)C(=O)NC1(c2ccccc2)CCN(CCC[C@]2(c3ccc(Cl)c(Cl)c3)CCCN(C(=O)c3ccccc3)C2)CC1
COc1ccc(OC(F)(F)F)cc1CN[C@H]1CCCN[C@H]1c1ccccc1
CC(C)NCC(O)c1ccc(O)c(O)c1 (stereo not given)
CCCCCCCCCCCCCCOS(=O)(=O)O
CSc1ccc(Oc2ccc(S(N)(=O)=O)cc2CN(C)C)cc1C
CC(C)OC(=O)C(C)(C)Oc1ccc(C(=O)c2ccc(Cl)cc2)cc1
C/C=C/C=C/C(=O)O
S=c1[nH]c2ccccc2s1
CC(COCC(C)OC(=O)c1ccccc1)OC(=O)c1ccccc1 (stereo not given)
O=C(N[C@@H](c1ccccc1)[C@@H]1CCCCN1)c1cccc(C(F)(F)F)c1Cl
CCC(C)N(C)C(=O)c1cc2ccccc2c(-c2ccccc2Cl)n1 (stereo not given)
NC(=Nc1ccccc1)Nc1ccccc1

AC50, active:
Cc1cc(Cc2ccc(N)c(C)c2)ccc1N 64.1 µM
O=C1OC(c2ccc(O)cc2)(c2ccc(O)cc2)c2ccccc21 11.9 µM
CCN(CC)CCOc1ccc(C(=C(Cl)c2ccccc2)c2ccccc2)cc1 60.4 nM and 53.3 nM and 30.6 nM
